Inconclusive results are not listed. Calls of active or inactive are those of the source.
Experiment: qHTS for identification of novel therapeutic agents for treatment of microphthalmiaassociated transcription factor (MiT) renal cell carcinoma (RCC) (AID 1963991)
Settings: CellTiter-Glo, 48 h; for z-score: stronger effect = lower value
Source text: PI: Marston Linehan Ph.D.
Urologic Oncology Branch, Center for Cancer Research (CCR)
National Cancer Institute (NCI), National Institute of Health (NIH), Bethesda, Maryland
MiT-Renal Cell Carcinoma (RCC) is characterized by genomic translocations involving microphthalmia-associated transcription factor (MiT) family members TFE3, TFEB, or MITF. MiT-RCC represents a specific subtype of sporadic RCC that is predominantly seen in young patients and can present with heterogeneous histological features making diagnosis challenging. Moreover, the disease biology of this aggressive cancer is poorly understood and there is no accepted standard of care therapy for patients with advanced disease. Tumor-derived cell lines have been established from human TFE3-RCC providing useful models for preclinical studies. TFE3-RCC tumor derived cell lines and their tissues of origin were characterized by IHC and gene expression analyses. An unbiased high-throughput drug screen was performed to identify novel therapeutic agents for treatment of MiT-RCC. Potential therapeutic candidates were validated in in vitro and in vivo preclinical studies. Mechanistic assays were conducted to confirm the on-target effects of drugs. The results of a high-throughput small molecule drug screen utilizing three TFE3-RCC tumor-derived cell lines identified five classes of agents with potential pharmacological efficacy, including inhibitors of phosphoinositide-3-kinase (PI3K) and mechanistic target of rapamycin (mTOR), and several additional agents, including the transcription inhibitor Mithramycin A. Upregulation of the cell surface marker GPNMB, a specific MiT transcriptional target, was confirmed in TFE3-RCC and evaluated as a therapeutic target using the GPNMB-targeted antibody-drug conjugate CDX-011. […] The results of the high-throughput drug screen and validation studies in TFE3-RCC tumor-derived cell lines have provided in vitro and in vivo preclinical data supporting the efficacy of the PI3K/mTOR inhibitor.
SEQUENCE No. (e.g., 1, 2, 3, etc.); […] (e.g., Cells, Incubation, Reagent, etc.); VALUE; DESCRIPTION.
1; Cells; 3 uL; white, solid-bottom Grenier assay plate.
2; Compounds; 23 nL; Kalypsis pin-tool (Wako USA).
3; Incubation; 48 hr; 37 C, 5% CO2, 95% humidity.
4; Reagent; 3 uL; CellTiter-Glo reagent (Promega).
5; Incubation; 15 min; room temperature.
6; Detection; Luminescence; ViewLux plate reader (PerkinElmer).
NOTES (numbers refer to Sequence numbers above)
1. Quantitative high-throughput screening (qHTS) of 1912 pharmacologically defined small molecule compounds was conducted on three TFE3-fusion cell lines bearing three different fusion partners (UOK109, UOK124, UOK145). Briefly, 500 cells in complete growth media were plated into white, solid-bottom, 1536-well tissue culture treated plates (Grenier Cat. 789173-F) using a Multidrop Combi cassette dispenser.
2. Twenty-three nanoliter of 1912 pharmacologically defined small molecule compounds of the NCATS Mechanism Interrogation PlatE (MIPE) version 4.0 were added to each assay plate using a Pintool Dispenser (Wako) equipped with 1536 pin head.
3. Plates were covered with stainless steel gasketed lids and incubated for 48 hours at standard cell culture conditions.
4. Viability was assessed by adding 3uL of CellTiter-Glo detection reagent (Promega).
5. Plates were covered with gasket lids and incubated for 15 minutes at room temperature.
6. Luminescence was measured on a ViewLux plate reader (PerkinElmer). Post-screen data processing used DMSO controls as 100% viability and empty wells as 0% viability and dose response curve fitting was done for all 11 concentrations for each compound.

[1] = TFE3-RCC UOK109 viability, measured here: UOK109 Z-AUC
[2] = TFE3-RCC viability, measured here: UOK124 Z-AUC
[3] = TFE3-RCC viability, measured here: UOK145 Z-AUC
Potency means the concentration at half of the fitted maximal effect.

| SMILES | Potency (TFE3-RCC UOK109 viability, active = Z-AUC below -0.8 in all three lines) | z-score [1] | z-score [2] | z-score [3] |
| --- | --- | --- | --- | --- |
| Nc1ccc(-c2ccc3ncc4ccc(=O)n(-c5cccc(C(F)(F)F)c5)c4c3c2)cn1 | 3.32 µM (active) | -2.43 | -4.62 | -4.33 |
| O=C(NCCCCN1CCOCC1)c1cc2ccccc2o1 |  | 0.969 | 0.64 | 0.273 |
| c1ccc(CNc2nc(N3CCOc4ccccc43)nc3c2CCCC3)cc1 |  | 0.901 | 0.197 | 0.631 |
| NS(=O)(=O)c1cc(Cl)c(Cl)c(S(N)(=O)=O)c1 |  | 0.846 | 0.351 | 1.23 |
| O=c1[nH]c(=O)n([C@H]2C[C@@H](O)[C@@H](CO)O2)cc1I |  | 0.108 | 0.166 | 0.313 |
| CN1C(=O)C(Cc2c[nH]c3ccccc23)NC1=S (stereo not drawn) |  | 0.322 | 0.546 | 0.284 |
| Cc1cc(OCCCS(C)(=O)=O)cc(C)c1-c1cccc(COc2ccc3c(c2)OC[C@H]3CC(=O)O)c1 |  | 0.542 | 0.159 | 0.614 |
| CCOC(=O)[C@H]1O[C@H]1C(=O)N[C@@H](CC(C)C)C(=O)NCCC(C)C |  | 0.719 | 0.357 | 0.572 |
| CNc1nc(Nc2ccc(C(=O)N3CCOCC3)cc2OC)ncc1Cl |  | 0.622 | -0.0223 | 0.626 |
| CC(NCCc1ccc(O)cc1)C(O)c1ccc(O)cc1 (stereo not drawn) |  | 0.72 | 0.96 | 2.38 |
| CNC1[C@H](O)C(O[C@@H]2C(O)C(O[C@H]3O[C@H]([C@@H](C)NC)CC[C@H]3N)[C@@H](N)C[C@H]2N)OC[C@]1(C)O (stereo partly drawn) |  | 0.654 | 0.386 | 0.886 |
| Cc1ccc(S(=O)(=O)OCC(=O)Nc2ccc(C(=O)O)c(O)c2)cc1 |  | -0.0907 | 0.585 | -0.321 |
| CC(C)c1onc(-c2c(Cl)cccc2Cl)c1COc1ccc(C=Cc2cccc(C(=O)O)c2)c(Cl)c1 |  | 0.965 | 0.847 | 0.507 |
| COc1ccc2c(c1)CC[C@H]1[C@@H]2CC[C@]2(C)[C@@H](NCCCCCCN3C(=O)C=CC3=O)CC[C@H]12 |  | 1.13 | 0.647 | 0.661 |
